Reference: the supplement of paper PMC3334620
Whole data set: some 33,000 sequences, median “E-score (-0.5 to 0.5)” near -0.017, cut for the highest 2% near 0.3. The list comes from a sample in which the highest values are over-represented; it also holds similar and randomly drawn sequences.

These sequences were tested against T1, Sut1 (UniProt P53032) (assay: PBM E-score (8-mer binding enrichment) (E-score (-0.5 to 0.5)); higher = stronger / more preferred TF binding). Conditions: protein concentration: 200 nM; construct: GST-full length.
T1 sequence: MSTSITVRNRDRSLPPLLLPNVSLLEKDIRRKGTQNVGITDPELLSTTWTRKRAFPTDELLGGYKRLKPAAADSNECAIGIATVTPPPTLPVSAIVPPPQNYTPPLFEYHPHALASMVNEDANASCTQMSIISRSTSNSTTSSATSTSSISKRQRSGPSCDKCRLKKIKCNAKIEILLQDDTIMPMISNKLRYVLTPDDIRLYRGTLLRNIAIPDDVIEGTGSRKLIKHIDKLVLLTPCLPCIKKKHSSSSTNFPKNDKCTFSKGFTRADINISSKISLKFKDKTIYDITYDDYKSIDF
Experimental: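 Universal 'all 10-mer' protein binding microarrays (Agilent AMADID 015681) probed with GST-tagged S. cerevisiae TFs (full-length or DBD) made by in vitro transcription/translation (PURExpress), about 100-200 nM. Bound TF was detected with fluorescent anti-GST. Each ungapped 8-mer (which stands for itself and its reverse complement) is scored by the PBM enrichment score (E-score), a modified Wilcoxon-Mann-Whitney statistic from -0.5 to +0.5, computed with the Universal PBM Analysis Suite. Scale: above 0.35 generally sequence-specific binding.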

Sequence	PBM E-score
AAGCTCCT	-0.112
AATGTATA	0.298
CACCGGGA	-0.0737
GGCCGATA	-0.152
ATAAATTA	0.326
TCGAGAAA	0.103
ACCATCGA	-0.151
ACACTAGA	0.0902
ATTATTAC	0.278
ACGCGGAC	0.302
AGGCCCTG	-0.302
CCCTCGCG	-0.204
GATTCCGA	0.337
AAATGTAA	0.206
GAGAATCA	0.0959
CTCCGGAC	0.473
ACCCAAAT	0.00677
CGATTCCC	-0.0189
AACTCCCC	-0.0339
TATAATCA	0.203
AACAAATG	0.159
AGGCCGGA	0.279
AGCTCCGC	0.331
CGATGTCC	0.164
ACTCCCGG	0.174

Sequence	PBM E-score
AACCCCGA	0.447
AATTTCTA	0.285
GTTTAAAA	0.19
ATAGTCCA	0.0136
CTTATAAA	0.181
AACTAGTC	0.0497
ATACTCCG	0.487
TACTCCGA	0.491
CACCGAAC	-0.0118
ATGCGGAG	0.259
AAATATTC	0.207
GAGGCATA	0.0426
ATGAACTA	0.216
ACTCATAC	0.0873
TCGACAAA	0.213
ACTTTGCG	0.0957
CAAAGTAC	0.0285
TATACGCA	0.0114
GTGCCGAA	0.0728
CTCCGGGC	0.391
GCGTCCGA	-0.09
ATTTCGAG	0.164
AGTCCGCA	0.441
ATTTTACC	0.352
ATAAAAAT	0.252

Sequence	PBM E-score
GAATTTTA	0.251
CGCCGCGA	0.0357
GAAAACAA	0.184
AAAATGAT	0.342
AAATTAAC	0.236
GCCGGAGC	0.284
CGGAGCCC	0.183
ATCCGGAC	0.362
ATTTATTA	0.269
CGTAAGAC	-0.071
ATTAATGA	0.267
ATCTCCCA	-0.155
AGAATTGG	0.13
TAGAATAA	0.207
AAAAAAAC	0.159
ACCCTCTA	-0.245
CCCTCCGA	0.0492
CCCATATC	-0.043
CAGAGAAG	-0.0543
ATTTCCGC	0.156
CAGGTGGC	-0.219
TACAATGA	0.153
CAGCTATC	-0.207
CTCCGCCA	0.171
ATGCATAC	-0.0233

Sequence	PBM E-score
CCTATCGC	-0.115
AGTCCGTG	0.431
ATCCGCGA	-0.0287
CCCCGGCC	-0.173
AAATTCCG	0.337
GACCGGGC	-0.0226
AAGGCTAA	0.0404
ACCCCGGA	0.426
AGCCCCAA	-0.358
CGGTCAAG	-0.09
CCCGAAGA	-0.0672
TAAAATTA	0.34
TACTAATA	0.181
GCGCAAGC	-0.234
GGGTCCGA	0.295
ACGGTCCT	-0.258
TCGGAAAA	0.372
TAACCGCA	0.0567
AATGATAG	0.251
CTAGGCTC	-0.149
GTCACCAA	-0.0973
CACACTCC	0.158
CTGAATTC	-0.102
TAGCCCCA	-0.121
CGCACATC	-0.156

Sequence	PBM E-score
TGTGGCAA	-0.0604
ACTATAAA	0.321
AAGCTCTC	-0.127
ACTAAAAG	0.214
ATAACGGC	0.00713
AATTGTCT	-0.0132
ACAGGACC	-0.108
CGCCGGCG	0.375
GATGCTCC	0.17
TCCTTCGA	0.11
ACCTTCGG	0.147
GAAACTAA	0.00617
TTTGAAAA	0.31
ACAGCAAA	0.127
GCCCATGA	-0.222
CGAACTCG	-0.0661
ATAAAATC	0.162
CTAACTAC	0.00799
ACACTCGA	-0.106
AATTTCCG	0.257
TGTCTCAA	-0.115
GTATAAAC	0.227
AACTAACC	0.336
ATAATAAA	0.339
AAGGTCTC	-0.0653

Sequence	PBM E-score
ACGGACTC	0.393
ATTCGGCC	-0.0211
TATTCCGA	0.321
AACTCTGT	-0.0734
CACGGAGG	0.0312
ACCGTTAG	0.00367
CTAATTTA	0.175
ATGGGAAA	0.0371
AACTAAAG	0.195
GAGTTCAA	0.152
CAATATAC	0.144
CCGACTCC	0.321
GTACAAAC	0.0652
GCATCGGA	0.348
ATAATATG	0.286
ATTACGGC	-0.0212
ACCGATAA	0.18
CAACAGTC	0.0186
AAACAGTC	-0.179
CGGTACTC	-0.0748
CGGTCTAG	-0.0195
GAATCGGA	0.376
GGAAAGAC	-0.0333
TAGTGCGA	-0.0645
GCATACAA	0.0888

Sequence	PBM E-score
AAACTAAT	0.292
CTTGAATA	0.0931
CTACCAAC	0.0725
AGTGATTA	0.0842
ATCATTAG	0.0427
GAGTCGGA	0.324
CTCGGATA	0.126
GTCTCGAA	-0.159
GAGCTACA	-0.127
CTCTTAAA	0.302
CTTATTTC	0.207
ACTCCGTG	0.473
AGTCGGAT	0.173
GCAGCTCC	0.00727
AGTACTCG	0.0601
GATTCGCA	0.113
AAAGTTCA	-0.00163
AGGGGGTA	-0.323
ATTATATC	0.262
CAAACTTA	0.196
TATTCGAA	0.0804
AGAGCGCA	-0.306
AATCGGAC	0.338
TCATTCCA	0.0304
CCCGATCA	-0.133

Sequence	PBM E-score
TCCCCCGA	-0.141
ACTTATAC	0.264
GCGGAACA	-0.11
CGTGCAGA	-0.148
GAAGTTTA	0.319
AGTTTATA	0.335
TGATAAAA	0.283
AGACTTGA	0.0388
CAGATACC	-0.149
AAAATAGA	0.319
CACTTTAA	0.157
AATGTGCT	0.0947
CTCCGGTC	0.418
CCAAATCC	0.0309
CGGAGCTC	0.414
AAAATATA	0.267
TATAAAAA	0.318
ATCACCTA	-0.13
ATTTCGGG	0.0466
CAGCCTGC	-0.224
CTAGCGGA	0.0881
ATTTAATC	0.307
ACCCCGAA	0.332
GACTCCAA	-0.0971
GGACAGTA	0.184

Sequence	PBM E-score
ACCAACAG	-0.297
CCAACGGA	0.207
GGCCGGTA	0.0132
GACTCCGA	0.486
ACACTGGT	-0.102
ACTACTCC	0.226
AATTTTAC	0.27
TCCTCCGA	0.0213
AGCTCCGG	0.466
GGATCGGA	0.277
AGCTGCAG	0.0539
CCGTTGGA	0.0326
GCGTTACC	-0.158
CGGAGATC	0.445
GGAACTCC	0.356
ATTAGACC	-0.183
AAACGGAC	0.147
ATCGGAAC	0.14
GCCCGACA	-0.106
CGCTCCCA	-0.0881
GTCCCGCA	-0.159
GAAACGCA	0.026
AGACTCTG	-0.137
AGTAATTC	0.307
CTCAGGAG	-0.179

Sequence	PBM E-score
CAAATCGG	0.0756
GATTGAAA	0.303
CCTCAAGA	-0.113
AGCAGTTC	0.0132
CGAAACAC	0.0972
TACTGAGA	-0.055
ACTATATA	0.308
ACGGAGAA	0.362
AAATGATT	0.311
ATAGTGGG	-0.0539
AACGGAGT	0.478
CTTCGGCC	-0.00176
CAGGAGAA	0.0231
CCCAGCTC	0.03
CGCCCTTC	-0.0609
TCTAGCCA	-0.0636
ACGGAGAT	0.435
AGGTCCGC	0.286
CCCTCCGC	-0.318
CACCGTAC	0.0478
CAGTCGGA	0.204
GTAGGCAC	-0.102
CGACTCCG	0.47
GTGGATTA	0.0983
AAACGGAT	0.209

Sequence	PBM E-score
AGCCGGAA	0.233
CCGCCGGA	0.223
AATTAAAG	0.198
AGGGAGGG	-0.158
ACCAGCTG	-0.203
AGTCTATG	-0.11
ATCCGCGC	-0.0272
CCACTTTA	0.0316
TAAAAATA	0.249
GCTCTGCC	-0.128
GCCTGGAC	-0.336
AGTAATAT	0.312
ATTGAGTG	0.0241
CTTCGGGC	-0.277
GATAGTAC	-0.00235
CTTTTATC	0.26
GCGGCCGA	-0.139
CCAACTCA	-0.0222
GGCCGGAC	0.302
CCAAGACC	-0.261
ATATCGGC	-0.0245
CGTACTCC	0.348
ACTCCCCG	0.196
AATCACAT	0.139
ACAGTCAC	-0.176

Sequence	PBM E-score
GGTACGGA	0.155
CCCAAAGC	-0.0681
ATTAGATA	0.175
CCGGGTAA	0.136
CGGCGTAG	-0.176
AAATTAAA	0.333
AGCGGAGC	0.137
ATCGGATA	0.288
CTCCGAGC	0.437
AGTGAATA	0.177
AACCTTTG	0.0541
CCGATAAC	0.18
TAGAAGCA	-0.0194
GACCGGAC	0.364
GTCATACA	0.226
AAAGCTCC	0.0815
CTTTCCGA	0.226
GGACTTTA	0.347
GTTGAAAA	0.104
TAACTCCA	0.143
GCTAAAAA	-0.0323
TAATGATA	0.317
TCTCCAAA	-0.0978
ACCTCCGC	-0.104
CACCGGTA	-0.12

Sequence	PBM E-score
ATACGGGC	-0.126
GTCGGAAA	0.355
AATAAGGG	-0.0871
TCGGATAA	0.318
GCATCGGC	-0.241
CGTCTCGA	-0.113
AACGGAAT	0.294
CGGGAGAG	-0.0788
ACCCGGAA	0.197
AACCCGAT	-0.0428
GTCGGACA	0.271
TCACCGGA	0.397
ATGAGTCA	-0.0351
GACTCATA	0.0779
CATTTGCA	0.0495
CGAAATAC	0.215
TCCATGAA	0.131
ACTATATC	0.209
CACCCCGG	0.0471
TAATCGGA	0.308
GCCCAGCC	-0.184
CTTAGTCC	0.113
CTAAATAG	0.0251
CAGGCTCA	-0.214
TACGGACA	0.282

Sequence	PBM E-score
ACTGAGAC	0.00875
CCGACTCA	0.0266
AATCAGAT	0.0945
TAATAATA	0.282
CATACGGC	-0.156
AGCTCGGC	-0.00249
AGTGTGGA	0.0491
AGATTGCC	-0.043
GGACTTAA	0.326
GAACCGAA	0.13
GCGCCTCA	-0.0448
ATTGCTGA	-0.0342
TGTTTAAA	0.111
CTTAGCCC	-0.129
ACTCCGTC	0.48
GTACCGCA	0.102
AGTATAAA	0.302
CTGCTATC	0.134
GAAACAAC	0.107
CCGGACTA	0.48
GAGACGAA	-0.0447
ACCTCCGG	0.322
